Screens as filed in PubChem BioAssay.
TWEAK-Fn14 inh – inhibitors of TWEAK-Fn14 interaction signaling | inhibition, % at 10 µM | hit rate 2% among 360,000 | TWEAK-stimulated Fn14 reporter cells, luciferase luminescence, 8 h; in the data active = inhibition above about 50%
CF NFkB inh – cystic fibrosis NF-kB activation inhibition; KKLEB NF-kB-GFP reporter, PAF-induced, GFP fluorescence overnight; inhibition, % at 5 µM; hit rate 0.86% among 360,000; AID 588850;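 active = at least 50% inhibition at 5 µM, scaled per plate between neutral and stimulator controls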;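 note: PAF is a Pseudomonas aeruginosa culture filtrate used as stimulus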
Peg3 prom inh – reduces Peg3 promoter-driven luciferase expression in HeLa; HeLa PEG-Prom luciferase reporter, luminescence, overnight; inhibition, % at 20 µM; hit rate 1.7% among 360,000;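 active = inhibition of at least 50% at 20 µM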
TROY signal inh – blocks TROY-dependent signaling in reporter cells | Q293 LMP1-TROYcd NF-kB luciferase reporter, 4 h | inhibition, % at 10 µM | hit rate 0.98% among 360,000 | AID 1347056;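 active = compounds whose plate-normalised and pattern-corrected inhibition of the luciferase reporter signal at the single screening dose is 50% or more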
KKLEB cytotox – CF airway cell cytotoxicity counter-screen. KKLEB CF airway cells viability, ATPlite luminescence, overnight; active compounds read low; cells stimulated with P. aeruginosa culture filtrate. hit rate 0.36% among 360,000. AID 602141. activity change (cytotoxicity), % at 5 µM;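 active = corrected activity change at or below -50% at 5 µM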
HIF-2a inh – inhibitors of HIF-2a; 786-0 RCC cells HIF-2a reporter, luciferase luminescence, overnight; inhibition, % at 18.8 µM; hit rate 0.72% among 360,000;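 active = inhibition of the luminescence signal of 40% or more relative to plate controls, in a single-dose primary screen at 18.75 µM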
Of the large screens only hits and unclear results are named; the others gave an inactive call. The list is not random: actives were taken first. Their share in the collection is about 4%.

O=C(NCc1ccccc1Cl)c1csc(COCCO)n1	none
N=c1c(C(=O)NC2CCCCC2)cc2c(=O)n3ccccc3nc2n1Cc1ccccc1	none
CCCN1C(=O)/C(=C/c2nc3ccccc3c(=O)[nH]2)c2ccccc21	none
Cc1c(C(=O)NCc2ccc(C(F)(F)F)cc2)sc(=O)n1Cc1ccc(S(=O)(=O)N(C)C)cc1	TWEAK-Fn14 inh 57
COc1ccc(-c2cc(C(F)(F)F)nc(S(=O)(=O)CCCC(=O)Nc3cccc(O)c3)n2)cc1OC	TWEAK-Fn14 inh 96, CF NFkB inh 86, Peg3 prom inh 96, TROY signal inh 53, KKLEB cytotox -80
N#C/C(=C\c1ccc(O)c([N+](=O)[O-])c1)c1nc2ccccc2s1	TWEAK-Fn14 inh 53.3, TROY signal inh 50.2
CCOc1ccc2nc(NC(=O)c3ccc(OCC4CCCO4)cc3)sc2c1 (stereo not drawn)	TWEAK-Fn14 inh 61.8
C[C@@H](C(=O)N[C@@H](Cc1c[nH]c2ccccc12)C(=O)O)n1nnc2ccccc2c1=O	TWEAK-Fn14 inh 72
O=C(NNc1nc2ccccc2s1)c1ccc(F)cc1	TROY signal inh 76
NS(=O)(=O)c1ccc(CNC(=O)c2cc(-c3cccs3)nc3ccccc23)cc1	none
Cc1ccc(S(=O)(=O)N2CCN(C(=O)CSc3nnc(C)c(=O)[nH]3)CC2)cc1	none
Cc1nn2c(N3CCN(C)CC3)cc(C(C)(C)C)nc2c1-c1ccccc1	Peg3 prom inh 59
Cc1cccc(C)c1NC(=O)CN(C)CC(=O)Nc1ccccc1Oc1ccccc1	TWEAK-Fn14 inh 52
CCn1c(/C=N/Nc2ccc(C(=O)O)cc2)nc2ccccc21	none
COC(=O)C[C@H]1CC[C@H](NS(=O)(=O)c2cn(C)cn2)[C@@H](CO)O1	none (no result: TWEAK-Fn14 inh, CF NFkB inh, Peg3 prom inh, TROY signal inh, KKLEB cytotox)
CC(C)CC(N)c1csc(Nc2cc(Oc3ccccc3)ncn2)n1 (stereo not drawn)	Peg3 prom inh 63
COc1ccc(COC(=O)c2cc([N+](=O)[O-])ccc2N2CCOCC2)cc1F	CF NFkB inh 55
CC1(Cc2ccc(Cl)cc2)C(=O)Nc2ccc(-c3ccc(F)c(Cl)c3)cc21 (stereo not drawn)	none
Cn1nccc1C(=O)Nc1ccc(S(=O)(=O)N2CCCC2)cc1	none
CCOC(=O)CNC(=O)C1COc2ccccc2O1 (stereo not drawn)	none
O=C(Nc1ccccc1O)C(c1ccccc1)c1ccccc1	TWEAK-Fn14 inh 64.5
CC(C)(C)C(=O)Nc1ccc(Sc2ccc([N+](=O)[O-])cc2)cc1	TWEAK-Fn14 inh 51.0
Cc1ccc(N(C)C(=O)C2CCCN2S(=O)(=O)c2ccc3c(c2)n(C)c(=O)c(=O)n3C)cc1 (stereo not drawn)	TWEAK-Fn14 inh 65.6
C=CCOC(=O)/C(=C\c1ccccc1)NC(=O)c1ccc(C)cc1	TROY signal inh 50.9
CCOc1ccc(NC(=O)c2ccc3c(=O)n(-c4ccc(OC)cc4OC)c(=S)[nH]c3c2)cc1	none
CCO/C=N/Nc1nc(C(F)(F)F)nc2c1cnn2Cc1ccccc1	none
CCCNC(=O)C1(C)CCCN(C(=O)c2ccccc2OC(F)(F)F)C1 (stereo not drawn)	none
COCC(C)n1c(C)cc(C(=O)CSc2nc3ccccc3c(=O)[nH]2)c1C (stereo not drawn)	none
O=C(C[C@H]1CC[C@H]2[C@@H](COC[C@@H](O)CN2S(=O)(=O)c2ccc(F)cc2)O1)N[C@@H]1CCN(Cc2ccccc2)C1	none (no result: TWEAK-Fn14 inh, CF NFkB inh, Peg3 prom inh, TROY signal inh, KKLEB cytotox)
O=C(CN1C(=O)c2ccccc2S1(=O)=O)Nc1ncc(Cl)cc1Cl	TWEAK-Fn14 inh 74.6, Peg3 prom inh 58.2, TROY signal inh 55.0
Cc1ccc2c(COC(=O)c3ccccc3F)cc(=O)oc2c1	TWEAK-Fn14 inh 62.8
CSc1ccc(CN2C(=O)NC3(CCCCCCC3)C2=O)cc1	none
CC1Cc2cc(-c3csc(NC(=O)Cc4cccs4)n3)ccc2N1S(C)(=O)=O (stereo not drawn)	TWEAK-Fn14 inh 101, TROY signal inh 75
CSc1ncc(Cl)c(C(=O)Nc2ccc(NC(C)=O)cc2)n1	none
O=C(N/N=C/c1ccc(O)cc1O)c1ccncc1	none
CN(C)C(=O)NC1c2ccccc2-c2ccccc21	none
CCN(CC)CCNC(=O)c1ccc(NC(=O)c2cccc(S(=O)(=O)N3c4ccccc4CC3C)c2)cc1 (stereo not drawn)	Peg3 prom inh 86
CC(NC(C)c1ccccc1Cl)C(=O)Nc1cccc(S(=O)(=O)N2CCCCC2)c1 (stereo not drawn)	none
N#Cc1c(NC(=O)/C=C/c2ccco2)sc2c1CCCC2	CF NFkB inh 62, KKLEB cytotox -52
O=C(NCC1CCN(Cc2ccc(Cl)cc2)CC1)C1CCCN(c2ncnc3c2nc2n3CCCCC2)C1 (stereo not drawn)	Peg3 prom inh 51
CCN(C(=S)Nc1cccc2ccccc12)c1ccccc1	TWEAK-Fn14 inh 83
O=C(c1cccc(N2CCCC2=O)c1)N1CCN(c2ccccc2)CC1	TROY signal inh 76.5
O=C(/C=C/c1ccccc1)c1ccc(NC2=NCCCS2)cc1	none
COc1ccc(-c2nc(NC(C)=O)sc2-c2ccc(OC)cc2)cc1	none
CCOC(=O)C1CCN(C(=O)c2cc(S(=O)(=O)N3CCCCCC3)ccc2OC)CC1	none
Cc1c(O)ccc(/C=N/Nc2nc(-c3cccnc3)nc3ccccc23)c1O	CF NFkB inh 60.6
Cc1onc(-c2ccccc2Cl)c1C(=O)Nc1nnc(-c2ccc(Cl)cc2Cl)s1	none
COc1cc(C(=O)N/N=C/c2cccc(Oc3ccccc3)c2)ccc1O	none
CCOc1ccc(S(=O)(=O)Nc2ccc(O)c(Sc3ncn[nH]3)c2)cc1	none
O=C(CCCc1ccccc1)c1ccc2c(c1)OCCO2	TWEAK-Fn14 inh 102, Peg3 prom inh 87, TROY signal inh 88, KKLEB cytotox -57, HIF-2a inh 66
CCCCCCCCCn1ccc(=N)cc1	TROY signal inh 54.1
CC(=O)c1ccc(NC(=S)Nc2cccc3ccccc23)cc1	TROY signal inh 72
COc1cc(NC(=O)c2ccc([N+](=O)[O-])o2)ccc1NC(=O)c1cccs1	Peg3 prom inh 58.9
Cc1[nH]n(C(N)=S)c(=O)c1N=Nc1cccc([N+](=O)[O-])c1C	none
C[C@H]1CCC/C=C/[C@@H]2C[C@H](O)C[C@H]2[C@H](O)[C@H](S(=O)c2ccc(O)cc2)CC(=O)O1 (stereo partly drawn)	CF NFkB inh 65.6, Peg3 prom inh 52.3
O=C(C1CCC(Cn2c(=S)[nH]c3ccccc3c2=O)CC1)N1CCN(c2ccccn2)CC1 (stereo not drawn)	TWEAK-Fn14 inh 56
O=C(Nc1ccc(C(=O)N2CCN(c3ccccc3)CC2)cc1)C1=CSCCO1	none
CC(=O)c1c(C)[nH]c(C(=O)OCC(=O)NCc2ccc(Cl)cc2)c1C	none
O=C(CN1C(=O)c2ccccc2S1(=O)=O)c1ccccc1	TWEAK-Fn14 inh 100.4, Peg3 prom inh 53.5, TROY signal inh 76.5, HIF-2a inh 46.5
COc1ccccc1N1CCN(c2ncnc3c2oc2ccccc23)CC1	Peg3 prom inh 57.5
O=C(Nc1ccccc1)N1CCSCC1	TWEAK-Fn14 inh 73 (no result: TROY signal inh)
